The text below walks through data of ChEMBL document CHEMBL1157539, “Thousands of chemical starting points for antimalarial lead identification” (Nature, 2010).

Format in all cases: functional
Test [1] relates to Plasmodium falciparum. Put plainly: GSK_TCMDC: Inhibition of Plasmodium falciparum 3D7 in whole red blood cells, using parasite LDH activity as an index of growth. Test compounds present at 2uM.
The test system of test [2] is Plasmodium falciparum. Briefly: GSK_TCMDC: Inhibition of Plasmodium falciparum Dd2 in whole red blood cells, using parasite LDH activity as an index of growth. Test compounds present at 2uM.
The subject of test [3] is HepG2. Briefly: GSK_TCMDC: Percent inhibition of human HepG2 cell line. Test compounds present at 10uM.

With `CCc1cn2c3c(cc(C(=O)N[C@@H](Cc4ccccc4)[C@H](O)CNC4CCOCC4)cc13)N(C)S(=O)(=O)C2.O=CO`, the Inhibition was 99% in test [1], 98% in test [2] and 13% in test [3].
The corresponding values for `Cc1noc(C)c1S(=O)(=O)N(C)Cc1ccc(-c2ccc(Cl)cc2)o1` are 100%, 100% and 10%.
The matching figures for `O=C(O)C(F)(F)F.OC1CCCN(Cc2cccc(-c3ccc(-c4nc5cc(C(F)(F)F)ccc5[nH]4)cc3)c2)C1` (stereo not drawn): 100%, 91% and 27%.
The corresponding values for `CC(=O)Nc1ccc(NC(=O)c2cc(-c3cc(Cl)ccc3O)n[nH]2)cc1` are 100%, 100% and 1%.
With `CCNc1cc(C(=O)N[C@@H](Cc2ccccc2)[C@H](O)CNC(C)(C)Cc2cccc(Cl)c2)cc(N2CCCCS2(=O)=O)c1.Cl`, the Inhibition is reported as 97% in test [1], 74% in test [2] and 17% in test [3].
The corresponding values for `CN(c1ccc(NC(=O)c2cccc(F)c2)cc1)C1CCCN(Cc2cccc(O)c2)C1.O=C(O)C(F)(F)F` (stereo not drawn) are 85%, 2% and 13%.
The matching figures for `Oc1ccc2nc(NCCCc3ccccc3)nc(NCCCc3ccccc3)c2c1`: 100%, 93% and 5%.
Regarding `Cc1[nH]c(C)c(-c2ccc(-c3ccc(OC(F)(F)F)cc3)nc2)c(=O)c1Br`, the results for the Inhibition in test [1], in test [2] and in test [3] were 97%, 97% and 26%, respectively.
On to `COc1ccc2ncc(F)c(CCN3CC[C@H](NCc4cc5c(s4)CCCN5)[C@H](O)C3)c2n1.Cl`, for which the Inhibition turned out to be 96% in test [1], 16% in test [2] and 2% in test [3].
The corresponding values for `NC1=NC(c2ccccc2)(c2ccccc2)C(=O)N1Cc1ccc(-c2ccncc2)cc1.O=CO` are 96%, 74% and 20%.
The matching figures for `CCC(C)NCC(O)(c1ccc(Cl)cc1)c1ccc(Cl)cc1` (stereo not drawn): 95%, 76% and 5%.
The matching figures for `O=C(C=Cc1ccc(Cl)c(Cl)c1)NC1CCN(CCc2ccccc2)CC1.O=C(O)C(F)(F)F`: 97%, 13% and 6%.
Consider `Cc1nc(N2CCC(C)CC2)c2c3c(sc2n1)CCCC3`, for which the Inhibition is 93% in test [1], 39% in test [2] and 13% in test [3].
Regarding `CC(Oc1ccc(NC(=O)c2cccs2)cc1)C(=O)c1ccc(Cl)cc1` (stereo not drawn), the Inhibition in test [1] worked out at 92%; in test [2] it was 83%; in test [3], 0%.
Regarding `Nc1nc(-c2ccc3c(Nc4ccc(F)c(Cl)c4)ccnc3c2)cs1`, the Inhibition came out at 100% in test [1], 88% in test [2] and 13% in test [3].
The matching figures for `O=C(Cc1cc(F)cc(F)c1)NC1CCN(c2ccnc3cc(Cl)ccc23)C1.O=C(O)C(F)(F)F` (stereo not drawn): 82%, 100% and 13%.
The matching figures for `Cc1nc(-c2ccccc2)nc(N2CCN(C(=O)c3ccco3)CC2)c1Cc1ccccc1F`: 95%, 86% and 7%.
The matching figures for `O=C(NC1CCCCCC1)[C@@H]1CCCN1C(=O)c1ccc(O)c(-c2ccc(Cl)c(Cl)c2)c1`: 99%, 98% and 0%.
Turning to `CN1CCC(N2CCN(Cc3cccc(-c4ccc(-c5nc6cc(C(F)(F)F)ccc6[nH]5)cc4)c3)CC2)CC1.O=C(O)C(F)(F)F`, the Inhibition in test [1] is 100%; in test [2], 91%; in test [3], 100%.
Consider `COc1cc2nc(N[C@@H](CO)c3ccccc3)nc(NCc3ccccc3)c2cc1OC`, for which the results for the Inhibition in test [1], in test [2] and in test [3] were 100%, 71% and 6%, respectively.
The corresponding values for `CCc1cn2c3c(cc(C(=O)N[C@@H](Cc4ccccc4)[C@H](O)CNC4CCOCC4)cc13)N(C(C)C)S(=O)(=O)CC2.O=CO` are 98%, 99% and 0%.
Turning to `CC1CN(c2cnn(C/C=C/c3ccc(NC(=O)c4ccc([N+](=O)[O-])cc4)cc3)c(=O)c2Cl)CC(C)N1.O=C(O)C(F)(F)F` (stereo not drawn), the Inhibition in test [1] turned out to be 96%; in test [2], 38%; in test [3], 22%.
For the compound `c1ccc(-n2cncn2)cc1`, the results for the Inhibition in test [1], in test [2] and in test [3] were 93%, 96% and 0%, respectively.
The matching figures for `O=C(NC1CCN(Cc2ccccc2)CC1)c1cccc(-c2cc3cc(Cl)c(Cl)cc3[nH]2)c1.O=C(O)C(F)(F)F`: 100%, 86% and 15%.
In the case of `O=C(c1cc(C(=O)Nc2ccccc2F)c(=O)n(-c2ccccc2F)c1)c1cc(Cl)ccc1O`, the Inhibition in test [1] is 98%; in test [2], 80%; in test [3], 2%.
For the compound `Cn1nc(-c2ccccc2F)c2cc(C(=O)NC3CCN(Cc4ccccc4)CC3)sc21`, the figures for the Inhibition in test [1], in test [2] and in test [3] were 97%, 34% and 5%, respectively.
The corresponding values for `CC(C)CCNC(=O)c1cnc2c(O)cccc2c1Nc1cccc(NC(=O)c2ccc(F)cc2)c1.O=C(O)C(F)(F)F` are 93%, 43% and 51%.
Turning to `Cc1cccc2nc(-c3ccc(-c4ccc(CN5CCCC(O)C5)cc4)cc3)[nH]c12.O=C(O)C(F)(F)F` (stereo not drawn), the Inhibition in test [1] is recorded as 100%; in test [2], 54%; in test [3], 41%.
The matching figures for `COc1ccc(N2CCN(CCCCNC(=O)c3ccc(NC(=O)c4ccc(Cl)cc4)cc3)CC2)c(OC)c1.Cl`: 97%, 22% and 25%.
The matching figures for `Cc1ccc(C2(C)CN(CCCOc3cccc(-c4ccc(C(=O)NC(C)C)cc4)c3)CCO2)cc1` (stereo not drawn): 93%, 89% and 15%.
As to `CCc1cn2c3c(cc(C(=O)N[C@@H](Cc4cccc(F)c4)[C@H](O)CNC4CCOCC4)cc13)N(C)S(=O)(=O)CC2.O=CO`, the results for the Inhibition in test [1], in test [2] and in test [3] were 97%, 97% and 0%, respectively.
On to `Fc1ccc(-c2oc(C3CCN(CCc4ccc(-c5noc(=S)[nH]5)cc4)CC3)nc2COCC(F)(F)F)cc1`, for which the Inhibition in test [1] worked out at 97%; in test [2], 95%; in test [3] it was 5%.
The matching figures for `COc1cc(F)c2nccc([C@@H](O)CN3CCC(NCc4ccc5c(n4)NC(=O)CS5)CC3)c2c1`: 100%, 25% and 23%.
`CCc1cc2c(=O)c(-c3nc(C)cs3)c(N)oc2c(CN2CCCCC2)c1O`: the Inhibition is recorded as 99% in test [1], 97% in test [2] and 0% in test [3].
The corresponding values for `Fc1ccc2[nH]c(-c3ccc(-c4ccc(CNCC5CCCO5)cc4)cc3)nc2c1.O=C(O)C(F)(F)F` (stereo not drawn) are 100%, 100% and 26%.
Take `CCc1c(C)nc(-n2nc(C)cc2NC(=O)c2cccc3ccccc23)[nH]c1=O`: the results for the Inhibition in test [1], in test [2] and in test [3] were 98%, 89% and 39%, respectively.
The corresponding values for `Cc1n[nH]c(C)c1C1CCN(CC2CCC(NC(=O)/C=C/c3ccc(Cl)c(Cl)c3)CC2)CC1` (stereo not drawn) are 100%, 53% and 15%.
The matching figures for `CCOC(=O)c1ccc(NC(=O)c2ccccc2C(=O)O)cc1`: 92%, 0% and 2%.
For `CCCN(CCC)C(=O)c1cc(C(=O)N[C@@H](Cc2ccccc2)[C@H](O)CNCc2cccc(C(F)(F)F)c2)cc(N2CCCCS2(=O)=O)c1`, the Inhibition is given as 99% in test [1], 74% in test [2] and 0% in test [3].
The corresponding values for `Clc1ccc2nnc(-c3c(Cl)cccc3Cl)n2n1` are 96%, 60% and 29%.
The corresponding values for `Br.Oc1ccc(CCNCCCCCCNCCc2ccc(Br)cc2)cc1O` are 99%, 5% and 2%.
The matching figures for `Cl.c1ccc(Oc2ccc(Nc3ccnc4c(-c5ccccn5)cccc34)cc2)cc1`: 100%, 58% and 31%.
Take `O=C(NC(CCCN1CCC(c2ccccc2)CC1)c1ccc(Cl)c(Cl)c1)c1cc(C(F)(F)F)cc(C(F)(F)F)c1` (stereo not drawn): the Inhibition is recorded as 92% in test [1], 87% in test [2] and 33% in test [3].
The corresponding values for `Cc1ccc(NC(=O)c2c(C)noc2-c2snnc2C)cc1` are 92%, 71% and 1%.
The corresponding values for `CCN(CC)S(=O)(=O)c1ccc(C(C)NC(=O)c2ccccc2COc2ccccc2)cc1` (stereo not drawn) are 100%, 89% and 0%.
The corresponding values for `CCCNc1ccc2nccc(CCN3CCC(NCc4ccc5c(c4)NC(=O)CS5)CC3)c2n1.Cl` are 94%, 17% and 0%.
As for `O=C(NCCN1CCCCC1)c1cc2cc(-c3ccccc3)ccc2n1S(=O)(=O)c1ccccc1`, the Inhibition in test [1] stood at 90%; in test [2], 0%; in test [3], 15%.
The matching figures for `CCCCOc1cc2ncc(C(=O)OCC)c(O)c2cc1OCCCC`: 97%, 96% and 0%.
For `CCOc1c(OC)ccc2c1CCN(CCN1CCC(CNC(=O)c3ccc(-c4ccc(C(F)(F)F)cc4)cc3)CC1)C2`, the Inhibition is recorded as 100% in test [1], 21% in test [2] and 54% in test [3].
The matching figures for `COc1ccc(CN2C(=S)N(Cc3ccccc3)C(=O)C2CC(=O)Nc2ccccc2)cc1OC` (stereo not drawn): 96%, 73% and 6%.
The matching figures for `COc1ccc(S(=O)(=O)Nc2cc(C)cc(Br)c2OC)cc1N1CCN(C(=O)C(Cl)(Cl)Cl)CC1.Cl`: 91%, 66% and 9%.
The corresponding values for `CCc1ccc(CNCC(CCNc2cc(=O)c3ccccc3[nH]2)NCc2cc(Br)cc(Br)c2)o1` (stereo not drawn) are 100%, 92% and 0%.
With `Oc1cc(Nc2ccnc3cc(I)ccc23)c(F)cc1Cl`, the values for the Inhibition in test [1], in test [2] and in test [3] were 92%, 77% and 0%, respectively.
The corresponding values for `Cc1cc(N)c2cc(NC(=O)/C=C/c3ccccc3)ccc2n1` are 100%, 68% and 20%.
The corresponding values for `O=C(/C=C/c1cccs1)NCC(NCCCNc1cc(=O)c2ccccc2[nH]1)c1cc(Br)cc(Br)c1` (stereo not drawn) are 100%, 58% and 0%.
The corresponding values for `O=C(COc1cccc([N+](=O)[O-])c1)Nc1ccc(-c2nc3ccccc3[nH]2)cc1` are 99%, 5% and 12%.
For `Cc1cc2c(cc1Cl)N(C(=O)Nc1cc(F)cc(-c3cncnc3)c1)CC2`, the Inhibition in test [1] is recorded as 96%; in test [2], 59%; in test [3] it was 0%.
The matching figures for `Cc1cc(C2CCN(CCCCNC(=O)c3ccc(NC(=O)c4ccc(Cl)cc4)cc3)CC2)c(C)cc1OC(C)C.Cl`: 100%, 92% and 22%.
The matching figures for `O=C(O)C(F)(F)F.O=[N+]([O-])c1cccc(CNCC2CCN(Cc3ccc4ccccc4c3)CC2)c1`: 100%, 42% and 18%.
The matching figures for `O=C(CC1CCCCC1)NCC(NCCCNc1cc(=O)c2ccccc2[nH]1)c1cc(Br)cc(Br)c1` (stereo not drawn): 95%, 52% and 8%.
For the compound `Nc1c(Cl)cc(C(O)CNCCCCCOCCc2ccc3occc3c2)cc1Cl` (stereo not drawn), the values for the Inhibition in test [1], in test [2] and in test [3] were 99%, 74% and 0%, respectively.

One may read the Inhibition as the relative decrease from the control value, in per cent.
